Data taken from PubChem BioAssay AID624300 (Southern Research Specialized Biocontainment Screening …, 2012).
In all, about 2,400 compounds went through this assay and about 360 (15%) were called active.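 Rule for the calls: active = viability falls under 70% at one or more tested concentrations, taken as toxicity; inactive = viability stays over 70% at every dose.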 Only a sample is shown. Results with a measured potency or affinity are listed apart.

Assay: viability loss in HeLa cells – cytotoxicity control for MgcRacGAP inhibitor project, dose response (AID 624300)
Conditions: CellTiter-Glo luminescence, 24 h; series mostly up to 100 µM
With Cc1ccc(O)c(C=Nc2ccc3[nH]ncc3c2)c1 the outcome was “inactive”. In the case of Nc1ccc2nc(C3CCCCC3)[nH]c2c1, the outcome is reported as “inactive”. In the case of CCOC(=O)C1Nc2ccc(C(=O)O)cc2C2C=CCC12 (stereo not drawn), the outcome is reported as “inactive”. With CCOc1cc(/C=N/N2CCN(Cc3ccccc3)CC2)ccc1O the outcome was “inactive”. In the case of Cc1sc2nc(CN3CCOCC3)nc(N3CCOCC3)c2c1C, the outcome is reported as “inactive”. For O=S(=O)(Nc1ccccc1F)c1cccc(NC(=S)NCCN2CCOCC2)c1, the outcome was “inactive”. For CCN(CC)c1ccc(NC(=O)CN(C)Cc2cccs2)cc1, the outcome was “inactive”. With CN(C)S(=O)(=O)c1cc(NC(=O)CNCCN2CCOCC2)ccc1Cl the outcome was “inactive”. With O=C1/C(=C\c2ccccc2)CN(C(=O)CCN2CCCCC2)C/C1=C/c1ccccc1 the outcome was “inactive”. With COc1cc(/C=N/NC(=O)c2cc(C)oc2C)ccc1O the outcome was “inactive”. With COC(=O)/C(=C/Nc1ccc(O)cc1)[N+](=O)[O-] the outcome was “inactive”. In the case of Nc1ccc2c(c1)Cc1cc(N)c(Cl)cc1-2, the outcome is reported as “inactive”. With COc1cc(C(C)n2nnc3ccccc32)ccc1O (stereo not drawn) the outcome was “inactive”. With COc1ccccc1OCCCCCCN1CCOCC1 the outcome was “inactive”. With COCCNC(=S)Nc1cc(OC)c(OC)cc1C#N the outcome was “inactive”. For Cc1cc(O)ccc1Nc1nc(-c2cccs2)cs1, the outcome was “inactive”. For Cc1cc(NS(=O)(=O)c2ccc(Nc3nc(-c4ccc(O)cc4)cs3)cc2)no1, the outcome was “inactive”. With Oc1ccc(-c2csc(Nc3ccccn3)n2)cc1 the outcome was “inactive”. For CC(=O)Nc1cccc(-c2csc(NCc3ccccc3)n2)c1, the outcome was “inactive”. In the case of Cc1nc2ncccn2c1-c1csc(Nc2ccc(O)cc2)n1, the outcome is reported as “inactive”. For Cc1ccnc(Nc2nc(-c3ccc(O)cc3)cs2)c1, the outcome was “inactive”. In the case of NS(=O)(=O)c1ccc(Nc2nc(-c3ccc(O)cc3)cs2)cc1, the outcome is reported as “inactive”. In the case of CC(C)Oc1ccc(OCCn2c(=S)[nH]c3c(N)ncnc32)cc1, the outcome is reported as “inactive”. In the case of CSc1ccccc1NC(=O)CN(C)C(C)C(=O)NCc1ccc2c(c1)OCO2 (stereo not drawn), the outcome is reported as “inactive”. In the case of COc1cc(/C=C/C(=O)OCC(=O)Nc2ccc3c(c2)OCO3)ccc1O, the outcome is reported as “inactive”. In the case of Nn1c(=S)[nH]c2sc3c(c2c1=O)CCCC3, the outcome is reported as “inactive”. In the case of Cc1cc(C)c(OCC(O)CN2CCN(C(=O)c3ccccc3)CC2)c(C)c1 (stereo not drawn), the outcome is reported as “inactive”. In the case of COc1nc(Nc2ccc(O)cc2)nc(OC(C(F)(F)F)C(F)(F)F)n1, the outcome is reported as “inactive”. With O=C(c1cccc(F)c1)N1CCN(Cc2cccc(Br)c2)CC1 the outcome was “inactive”. With OCCN1CCN(C(=S)Nc2cccc(C(F)(F)F)c2)CC1 the outcome was “inactive”. With N#CC1=C(S)N(c2ccc(F)cc2)C(c2cccs2)NC1=O (stereo not drawn) the outcome was “inactive”. In the case of O=C(O)c1ccc(-c2ccc(/C=c3/sc4nc5ccccc5n4c3=O)o2)cc1Cl, the outcome is reported as “inactive”. With O=S(=O)(c1ccc2ccccc2c1)N1CCN(C2CCN(Cc3ccccc3)CC2)CC1 the outcome was “inactive”.
